Reference: PMC7862700, “An all-to-all approach to the identification of sequence-specific readers for epigenetic DNA modifications on cytosine”

Columns and labels:
Test in all cases: DAPPL (digital affinity profiling via proximity ligation, sequencing); 10 mM Tris-HCl pH 7.5, 50 mM NaCl, 1 mM DTT, 4% glycerol, room temperature, 30 min; GST-TFs on glutathione beads, 16-mer random dsDNA library, 0.1% formaldehyde crosslink after washing; high values mean tight binding
FLI1 = target: T1, FLI1 (Homo sapiens, UniProt Q01543 1-452); details: protein: recombinant; tags: N-terminal GST; dsDNA, one strand shown
T1 sequence: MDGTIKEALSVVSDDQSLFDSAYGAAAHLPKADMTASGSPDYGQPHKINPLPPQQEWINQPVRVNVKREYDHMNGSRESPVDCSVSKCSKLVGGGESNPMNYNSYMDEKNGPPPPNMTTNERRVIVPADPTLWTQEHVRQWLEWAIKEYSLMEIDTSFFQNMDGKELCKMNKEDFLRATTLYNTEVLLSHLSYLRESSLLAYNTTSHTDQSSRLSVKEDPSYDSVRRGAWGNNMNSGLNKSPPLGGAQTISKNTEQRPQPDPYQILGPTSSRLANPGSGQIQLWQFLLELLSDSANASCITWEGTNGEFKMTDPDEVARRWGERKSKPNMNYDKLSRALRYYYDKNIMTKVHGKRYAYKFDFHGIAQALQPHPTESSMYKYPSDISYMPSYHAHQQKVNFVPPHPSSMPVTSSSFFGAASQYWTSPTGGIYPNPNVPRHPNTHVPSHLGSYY
How it was run: (§1)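 Binding signal is each hexamer's read frequency for a factor divided by its frequency in the tag-only sample. The factors were GST-fused human transcription factors from yeast, captured on glutathione beads, DNA-barcoded and pooled with that sample. Pools were incubated with 200 nmole of a random double-stranded 16-mer DNA library in Tris/NaCl/DTT/glycerol buffer at room temperature for 30 min, then washed, crosslinked with 0.1% formaldehyde, proximity-ligated with BsaI/T4 ligase (1 h, 37 °C), PCR-amplified and sequenced on an Illumina NextSeq500.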

ELK1 = target: T2, ELK1 (Homo sapiens, UniProt P19419 1-428); details: protein: recombinant; tags: N-terminal GST; dsDNA, one strand shown
T2 sequence: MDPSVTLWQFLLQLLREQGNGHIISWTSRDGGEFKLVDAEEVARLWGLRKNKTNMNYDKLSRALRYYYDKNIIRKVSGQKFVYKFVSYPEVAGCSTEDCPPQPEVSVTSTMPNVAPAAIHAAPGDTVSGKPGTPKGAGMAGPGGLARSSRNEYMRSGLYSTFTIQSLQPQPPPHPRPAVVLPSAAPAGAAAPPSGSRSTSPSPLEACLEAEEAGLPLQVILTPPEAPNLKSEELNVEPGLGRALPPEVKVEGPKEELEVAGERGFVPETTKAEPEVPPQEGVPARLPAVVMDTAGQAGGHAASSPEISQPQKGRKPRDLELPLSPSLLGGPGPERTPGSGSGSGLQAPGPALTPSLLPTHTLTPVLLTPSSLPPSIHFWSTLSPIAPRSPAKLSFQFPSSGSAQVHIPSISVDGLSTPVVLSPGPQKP
How it was run: as §1

GABPA = target: T3, GABPA (Homo sapiens, UniProt Q06546 1-454); details: protein: recombinant; tags: N-terminal GST; dsDNA, one strand shown
T3 sequence: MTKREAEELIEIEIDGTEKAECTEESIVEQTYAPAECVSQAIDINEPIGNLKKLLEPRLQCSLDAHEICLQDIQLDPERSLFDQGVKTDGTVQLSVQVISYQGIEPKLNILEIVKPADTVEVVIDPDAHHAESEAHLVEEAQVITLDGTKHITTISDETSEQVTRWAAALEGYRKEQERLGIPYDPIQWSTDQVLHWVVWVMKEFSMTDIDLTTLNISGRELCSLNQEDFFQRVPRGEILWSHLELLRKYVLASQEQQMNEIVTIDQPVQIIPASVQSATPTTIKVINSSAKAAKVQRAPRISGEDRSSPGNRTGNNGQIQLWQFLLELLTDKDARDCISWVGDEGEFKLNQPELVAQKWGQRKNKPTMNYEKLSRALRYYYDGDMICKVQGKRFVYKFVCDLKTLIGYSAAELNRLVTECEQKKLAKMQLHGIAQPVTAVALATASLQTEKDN
How it was run: as §1

ERG = target: T4, ERG (Homo sapiens, UniProt P11308 1-479); details: protein: recombinant; tags: N-terminal GST; dsDNA, one strand shown
T4 sequence: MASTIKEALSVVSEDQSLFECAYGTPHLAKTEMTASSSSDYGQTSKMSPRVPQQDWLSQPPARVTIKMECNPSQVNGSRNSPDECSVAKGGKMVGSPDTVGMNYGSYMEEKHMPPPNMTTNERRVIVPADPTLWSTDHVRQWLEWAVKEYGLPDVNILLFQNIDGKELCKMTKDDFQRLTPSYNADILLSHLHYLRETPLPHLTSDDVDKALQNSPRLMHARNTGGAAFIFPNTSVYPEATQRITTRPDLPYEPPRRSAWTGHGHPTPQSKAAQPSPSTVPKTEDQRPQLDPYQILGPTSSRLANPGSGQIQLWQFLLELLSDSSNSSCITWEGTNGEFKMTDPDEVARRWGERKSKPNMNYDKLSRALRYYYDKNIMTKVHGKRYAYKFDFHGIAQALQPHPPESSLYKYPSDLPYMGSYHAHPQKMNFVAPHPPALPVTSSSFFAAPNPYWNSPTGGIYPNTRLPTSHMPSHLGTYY
How it was run: as §1

ELF1 = ELF1 (Homo sapiens, UniProt P32519 1-619); details: protein: recombinant; tags: N-terminal GST; dsDNA, one strand shown
Sequence of ELF1 (P32519 whole entry): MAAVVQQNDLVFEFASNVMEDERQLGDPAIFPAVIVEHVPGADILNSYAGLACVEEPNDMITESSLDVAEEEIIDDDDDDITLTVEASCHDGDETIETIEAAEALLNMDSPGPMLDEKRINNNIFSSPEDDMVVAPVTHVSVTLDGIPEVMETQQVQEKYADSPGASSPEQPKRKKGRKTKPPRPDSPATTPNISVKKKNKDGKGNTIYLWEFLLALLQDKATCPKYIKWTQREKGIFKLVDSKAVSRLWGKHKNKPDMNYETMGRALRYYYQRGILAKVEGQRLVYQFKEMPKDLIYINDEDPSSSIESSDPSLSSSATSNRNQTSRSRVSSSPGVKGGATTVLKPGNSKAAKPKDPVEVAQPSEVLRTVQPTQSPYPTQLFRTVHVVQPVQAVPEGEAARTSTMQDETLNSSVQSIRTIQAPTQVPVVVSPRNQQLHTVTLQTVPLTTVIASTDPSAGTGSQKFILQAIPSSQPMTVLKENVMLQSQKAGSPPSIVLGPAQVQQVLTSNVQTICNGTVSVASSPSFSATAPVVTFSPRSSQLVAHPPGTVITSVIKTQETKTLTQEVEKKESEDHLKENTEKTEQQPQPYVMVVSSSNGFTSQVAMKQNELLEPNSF
How it was run: as §1

EHF = target: T5, EHF (Homo sapiens, UniProt Q9NZC4 1-300); details: protein: recombinant; tags: N-terminal GST; dsDNA, one strand shown
T5 sequence: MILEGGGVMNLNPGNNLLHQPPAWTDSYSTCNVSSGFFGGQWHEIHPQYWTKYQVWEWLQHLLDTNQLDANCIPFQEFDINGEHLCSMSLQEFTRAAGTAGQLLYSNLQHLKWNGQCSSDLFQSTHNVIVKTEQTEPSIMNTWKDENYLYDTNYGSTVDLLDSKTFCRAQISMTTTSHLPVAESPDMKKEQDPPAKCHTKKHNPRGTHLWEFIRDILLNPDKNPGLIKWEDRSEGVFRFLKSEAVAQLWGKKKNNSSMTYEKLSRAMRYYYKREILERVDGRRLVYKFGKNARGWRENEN
How it was run: as §1

SPI1 = SPI1 (Homo sapiens, UniProt P17947 1-270); details: protein: recombinant; tags: N-terminal GST; dsDNA, one strand shown
How it was run: as §1

SPIB = SPIB (Homo sapiens, UniProt Q01892 1-262); details: protein: recombinant; tags: N-terminal GST; dsDNA, one strand shown
Sequence of SPIB (Q01892 whole entry): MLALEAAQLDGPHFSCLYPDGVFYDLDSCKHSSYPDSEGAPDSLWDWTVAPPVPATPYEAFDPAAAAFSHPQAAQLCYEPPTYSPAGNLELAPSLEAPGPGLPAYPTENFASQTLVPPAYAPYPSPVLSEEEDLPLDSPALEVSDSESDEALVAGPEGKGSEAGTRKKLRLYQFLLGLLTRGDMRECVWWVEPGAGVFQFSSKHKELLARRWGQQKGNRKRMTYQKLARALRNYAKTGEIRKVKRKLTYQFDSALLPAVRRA
How it was run: as §1

ELK3 = target: T6, ELK3 (Homo sapiens, UniProt P41970 1-407); details: protein: recombinant; tags: N-terminal GST; dsDNA, one strand shown
T6 sequence: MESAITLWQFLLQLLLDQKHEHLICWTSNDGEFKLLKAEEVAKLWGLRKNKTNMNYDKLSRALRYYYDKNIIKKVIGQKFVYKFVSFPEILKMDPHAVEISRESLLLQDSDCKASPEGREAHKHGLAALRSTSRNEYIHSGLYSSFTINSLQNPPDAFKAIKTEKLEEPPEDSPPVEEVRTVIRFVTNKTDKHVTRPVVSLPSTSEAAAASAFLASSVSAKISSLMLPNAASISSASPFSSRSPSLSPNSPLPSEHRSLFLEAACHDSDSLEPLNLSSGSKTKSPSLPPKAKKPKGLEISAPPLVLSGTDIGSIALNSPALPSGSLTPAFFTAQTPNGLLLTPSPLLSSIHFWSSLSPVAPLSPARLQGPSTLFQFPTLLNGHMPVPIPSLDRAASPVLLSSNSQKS
How it was run: as §1

FEV = target: T7, FEV (Homo sapiens, UniProt Q99581 1-238); details: protein: recombinant; tags: N-terminal GST; dsDNA, one strand shown
T7 sequence: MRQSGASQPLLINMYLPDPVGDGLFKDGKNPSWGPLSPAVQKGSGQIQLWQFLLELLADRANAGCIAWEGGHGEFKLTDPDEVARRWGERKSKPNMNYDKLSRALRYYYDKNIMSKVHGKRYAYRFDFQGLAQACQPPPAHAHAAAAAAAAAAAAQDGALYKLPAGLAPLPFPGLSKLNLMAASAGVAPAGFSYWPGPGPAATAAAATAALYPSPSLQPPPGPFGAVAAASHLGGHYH
How it was run: as §1

ETV5 = ETV5 (Homo sapiens, UniProt P41161 1-510); details: protein: recombinant; tags: N-terminal GST; dsDNA, one strand shown
Sequence of ETV5 (P41161 whole entry): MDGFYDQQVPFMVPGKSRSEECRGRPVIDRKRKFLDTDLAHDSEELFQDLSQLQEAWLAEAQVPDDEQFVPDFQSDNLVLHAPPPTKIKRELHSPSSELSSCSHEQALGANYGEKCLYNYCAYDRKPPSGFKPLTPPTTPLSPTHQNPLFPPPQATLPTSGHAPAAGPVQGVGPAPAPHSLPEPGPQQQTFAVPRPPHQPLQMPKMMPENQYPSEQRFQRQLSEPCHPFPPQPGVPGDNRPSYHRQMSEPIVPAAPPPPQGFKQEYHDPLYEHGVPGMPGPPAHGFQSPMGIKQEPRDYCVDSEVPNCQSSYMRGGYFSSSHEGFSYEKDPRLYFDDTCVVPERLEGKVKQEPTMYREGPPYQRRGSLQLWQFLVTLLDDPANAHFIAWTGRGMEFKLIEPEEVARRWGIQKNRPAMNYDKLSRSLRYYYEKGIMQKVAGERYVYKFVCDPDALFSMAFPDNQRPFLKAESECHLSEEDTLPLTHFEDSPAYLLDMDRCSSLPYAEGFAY
How it was run: as §1

HSF1 = HSF1 (Homo sapiens, UniProt Q00613 1-529); details: protein: recombinant; tags: N-terminal GST; chain copies: 3; dsDNA, one strand shown
Sequence of HSF1 (Q00613 whole entry): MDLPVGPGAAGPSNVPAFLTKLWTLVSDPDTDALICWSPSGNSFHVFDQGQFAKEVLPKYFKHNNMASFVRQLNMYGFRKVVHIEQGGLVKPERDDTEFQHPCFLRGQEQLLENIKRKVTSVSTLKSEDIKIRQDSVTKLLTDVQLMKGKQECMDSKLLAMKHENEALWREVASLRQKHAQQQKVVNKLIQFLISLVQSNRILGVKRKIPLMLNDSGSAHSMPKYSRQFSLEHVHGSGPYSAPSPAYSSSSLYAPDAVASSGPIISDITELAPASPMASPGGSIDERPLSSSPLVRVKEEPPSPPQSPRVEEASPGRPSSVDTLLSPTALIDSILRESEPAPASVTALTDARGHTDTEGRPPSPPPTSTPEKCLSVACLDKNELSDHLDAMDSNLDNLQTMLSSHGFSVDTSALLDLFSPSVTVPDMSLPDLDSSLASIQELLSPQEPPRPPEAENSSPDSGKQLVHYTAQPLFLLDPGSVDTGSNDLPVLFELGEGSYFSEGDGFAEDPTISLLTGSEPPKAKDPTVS
How it was run: as §1

SPIC = target: T8, SPIC (Homo sapiens, UniProt Q8N5J4 1-248); details: protein: recombinant; tags: N-terminal GST; dsDNA, one strand shown
T8 sequence: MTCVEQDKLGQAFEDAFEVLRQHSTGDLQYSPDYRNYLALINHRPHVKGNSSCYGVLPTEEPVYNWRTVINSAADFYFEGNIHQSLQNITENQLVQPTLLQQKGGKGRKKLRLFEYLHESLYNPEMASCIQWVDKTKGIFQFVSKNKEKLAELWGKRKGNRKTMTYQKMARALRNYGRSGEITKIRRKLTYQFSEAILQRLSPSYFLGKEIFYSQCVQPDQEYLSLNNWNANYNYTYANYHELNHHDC
How it was run: as §1

ELF4 = ELF4 (Homo sapiens, UniProt Q99607 1-663); details: protein: recombinant; tags: N-terminal GST; dsDNA, one strand shown
Sequence of ELF4 (Q99607 whole entry): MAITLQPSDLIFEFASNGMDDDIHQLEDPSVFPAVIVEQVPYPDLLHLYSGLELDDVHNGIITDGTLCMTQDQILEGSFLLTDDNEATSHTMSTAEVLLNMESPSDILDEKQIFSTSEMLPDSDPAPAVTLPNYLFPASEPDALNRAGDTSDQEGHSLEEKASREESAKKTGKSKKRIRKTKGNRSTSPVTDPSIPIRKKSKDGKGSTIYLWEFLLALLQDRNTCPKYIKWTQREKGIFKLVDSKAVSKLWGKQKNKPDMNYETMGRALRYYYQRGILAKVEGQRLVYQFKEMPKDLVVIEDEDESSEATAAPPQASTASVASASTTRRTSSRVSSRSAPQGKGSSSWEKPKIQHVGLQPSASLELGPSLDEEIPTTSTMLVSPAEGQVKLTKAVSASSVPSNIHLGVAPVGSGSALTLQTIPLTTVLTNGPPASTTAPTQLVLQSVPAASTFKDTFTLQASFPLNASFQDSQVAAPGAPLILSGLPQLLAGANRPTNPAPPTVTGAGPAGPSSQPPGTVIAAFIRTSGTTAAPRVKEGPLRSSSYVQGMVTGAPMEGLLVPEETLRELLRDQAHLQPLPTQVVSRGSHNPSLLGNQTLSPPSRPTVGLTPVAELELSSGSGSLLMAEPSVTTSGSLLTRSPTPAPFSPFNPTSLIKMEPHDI
How it was run: as §1

ELK4 = target: T9, ELK4 (Homo sapiens, UniProt P28324-2 1-405); details: protein: recombinant; tags: N-terminal GST; dsDNA, one strand shown
T9 sequence: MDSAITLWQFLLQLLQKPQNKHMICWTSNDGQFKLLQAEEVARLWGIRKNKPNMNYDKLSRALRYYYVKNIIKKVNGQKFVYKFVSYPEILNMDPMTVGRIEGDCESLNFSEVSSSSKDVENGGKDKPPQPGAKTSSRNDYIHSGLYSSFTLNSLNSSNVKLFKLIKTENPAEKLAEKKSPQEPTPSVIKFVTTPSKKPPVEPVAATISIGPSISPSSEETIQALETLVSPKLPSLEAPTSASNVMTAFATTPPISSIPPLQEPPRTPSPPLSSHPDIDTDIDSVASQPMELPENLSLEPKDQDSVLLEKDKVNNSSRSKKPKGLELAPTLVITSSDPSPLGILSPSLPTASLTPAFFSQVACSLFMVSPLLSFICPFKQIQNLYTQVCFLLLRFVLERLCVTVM
How it was run: as §1

ETV2 = target: T10, ETV2 (Homo sapiens, UniProt O00321 1-342); details: protein: recombinant; tags: N-terminal GST; dsDNA, one strand shown
T10 sequence: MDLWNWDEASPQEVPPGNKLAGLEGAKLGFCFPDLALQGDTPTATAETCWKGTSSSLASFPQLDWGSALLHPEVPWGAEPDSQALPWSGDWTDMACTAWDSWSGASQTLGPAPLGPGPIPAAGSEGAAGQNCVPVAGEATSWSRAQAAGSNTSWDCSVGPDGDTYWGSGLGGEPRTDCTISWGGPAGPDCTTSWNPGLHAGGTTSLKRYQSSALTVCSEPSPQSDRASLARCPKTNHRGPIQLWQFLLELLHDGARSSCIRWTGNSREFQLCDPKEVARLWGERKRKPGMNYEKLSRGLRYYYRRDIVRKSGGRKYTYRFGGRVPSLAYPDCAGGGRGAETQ
How it was run: as §1

ELF3 = target: T11, ELF3 (Homo sapiens, UniProt P78545 1-371); details: protein: recombinant; tags: N-terminal GST; dsDNA, one strand shown
T11 sequence: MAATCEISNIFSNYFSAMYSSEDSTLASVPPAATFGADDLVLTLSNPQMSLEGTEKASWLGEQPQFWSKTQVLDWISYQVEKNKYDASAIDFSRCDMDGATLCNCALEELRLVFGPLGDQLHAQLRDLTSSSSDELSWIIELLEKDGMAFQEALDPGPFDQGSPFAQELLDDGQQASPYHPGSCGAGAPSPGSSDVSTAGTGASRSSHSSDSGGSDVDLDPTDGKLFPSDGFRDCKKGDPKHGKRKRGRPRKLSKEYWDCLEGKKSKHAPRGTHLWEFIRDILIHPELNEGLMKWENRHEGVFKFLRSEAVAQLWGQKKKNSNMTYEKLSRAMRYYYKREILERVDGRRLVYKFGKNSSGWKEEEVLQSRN
How it was run: as §1

CRX = CRX (Homo sapiens, UniProt O43186 1-299); details: protein: recombinant; tags: N-terminal GST; dsDNA, one strand shown
Sequence of CRX (O43186 whole entry): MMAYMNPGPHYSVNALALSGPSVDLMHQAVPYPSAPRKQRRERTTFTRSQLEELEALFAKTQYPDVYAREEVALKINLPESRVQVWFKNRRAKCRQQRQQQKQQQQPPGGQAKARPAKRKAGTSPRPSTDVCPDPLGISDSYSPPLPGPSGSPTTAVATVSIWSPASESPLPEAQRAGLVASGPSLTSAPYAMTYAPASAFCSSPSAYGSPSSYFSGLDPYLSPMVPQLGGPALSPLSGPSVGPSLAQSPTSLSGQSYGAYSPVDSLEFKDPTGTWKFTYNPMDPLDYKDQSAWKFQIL
How it was run: as §1

ETV1 = ETV1 (Homo sapiens, UniProt P50549 1-477); details: protein: recombinant; tags: N-terminal GST; dsDNA, one strand shown
Sequence of ETV1 (P50549 whole entry): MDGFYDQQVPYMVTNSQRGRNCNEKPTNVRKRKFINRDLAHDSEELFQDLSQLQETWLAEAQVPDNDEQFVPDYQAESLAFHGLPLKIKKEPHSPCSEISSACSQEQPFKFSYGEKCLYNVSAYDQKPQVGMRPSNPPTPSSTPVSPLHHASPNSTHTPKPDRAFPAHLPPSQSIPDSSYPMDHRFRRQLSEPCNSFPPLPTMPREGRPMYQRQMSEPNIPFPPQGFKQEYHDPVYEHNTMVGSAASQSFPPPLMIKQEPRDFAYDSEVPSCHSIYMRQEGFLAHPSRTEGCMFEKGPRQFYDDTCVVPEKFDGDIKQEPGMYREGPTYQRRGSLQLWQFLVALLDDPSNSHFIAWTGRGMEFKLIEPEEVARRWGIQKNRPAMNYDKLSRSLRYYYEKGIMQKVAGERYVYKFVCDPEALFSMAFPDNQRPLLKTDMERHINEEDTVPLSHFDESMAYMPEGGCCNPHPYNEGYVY
How it was run: as §1

## ATATTT
FLI1
  binding signal: 1.6 fold enrichment (6-mer frequency, TF over GST control)
ELK1
  binding signal: 1.54 fold enrichment (6-mer frequency, TF over GST control)
GABPA
  binding signal: 1.55 fold enrichment (6-mer frequency, TF over GST control)
ERG
  binding signal: 1.53 fold enrichment (6-mer frequency, TF over GST control)
ELF1
  binding signal: 1.55 fold enrichment (6-mer frequency, TF over GST control)
EHF
  binding signal: 1.56 fold enrichment (6-mer frequency, TF over GST control)
SPI1
  binding signal: 1.43 fold enrichment (6-mer frequency, TF over GST control)
SPIB
  binding signal: 1.51 fold enrichment (6-mer frequency, TF over GST control)
ELK3
  binding signal: 1.47 fold enrichment (6-mer frequency, TF over GST control)
FEV
  binding signal: 1.47 fold enrichment (6-mer frequency, TF over GST control)
ETV5
  binding signal: 1.54 fold enrichment (6-mer frequency, TF over GST control)
HSF1
  binding signal: 1.52 fold enrichment (6-mer frequency, TF over GST control)
SPIC
  binding signal: 1.45 fold enrichment (6-mer frequency, TF over GST control)
ELF4
  binding signal: 1.53 fold enrichment (6-mer frequency, TF over GST control)
ELK4
  binding signal: 1.81 fold enrichment (6-mer frequency, TF over GST control)
ETV2
  binding signal: 1.55 fold enrichment (6-mer frequency, TF over GST control)
ELF3
  binding signal: 1.54 fold enrichment (6-mer frequency, TF over GST control)
CRX
  binding signal: 1.6 fold enrichment (6-mer frequency, TF over GST control)
ETV1
  binding signal: 1.56 fold enrichment (6-mer frequency, TF over GST control)
